Experimental data from ChEMBL document CHEMBL3433997, “St. Jude Leishmania screening dataset” (2016).

Target: Solute carrier family 2, facilitated glucose transporter member 1 (Homo sapiens) (UniProt P11166)
Assay: ST_JUDE_LEISH: Cytotoxicity at 2uM final concentration against transgenic Leishmania Mexicana promastigotes LmGLUT1 that are glucose transport deficient and complemented with the human glucose transporter GLUT1. Activity is measured by DNA content using SYBR green in vitro
Format: functional

Chain of Solute carrier family 2, facilitated glucose transporter member 1 (Homo sapiens) (P11166 whole entry): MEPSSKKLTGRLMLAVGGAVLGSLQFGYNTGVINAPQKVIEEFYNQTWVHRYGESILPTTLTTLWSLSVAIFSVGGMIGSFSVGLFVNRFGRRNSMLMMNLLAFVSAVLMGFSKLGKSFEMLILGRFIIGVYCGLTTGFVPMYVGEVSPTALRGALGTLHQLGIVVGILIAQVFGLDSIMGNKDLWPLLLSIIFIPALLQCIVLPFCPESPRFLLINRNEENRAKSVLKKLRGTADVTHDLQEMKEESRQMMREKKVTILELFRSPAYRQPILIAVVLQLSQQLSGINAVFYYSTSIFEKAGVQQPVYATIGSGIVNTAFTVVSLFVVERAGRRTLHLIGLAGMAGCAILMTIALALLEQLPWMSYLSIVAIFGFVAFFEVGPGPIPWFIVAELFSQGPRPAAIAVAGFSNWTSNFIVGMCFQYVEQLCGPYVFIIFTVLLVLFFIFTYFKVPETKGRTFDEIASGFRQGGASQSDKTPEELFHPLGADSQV

Structure (SMILES)	inhibition
COc1ccc2nccc(NC(=O)C3CCC(NCc4ccc5c(c4)NC(=O)CS5)CC3)c2c1 (stereo not given)	4.42%
O=C(Nc1ccc(CC(=O)N2CCc3cc(Cl)c(N4CCN(C/C=C/c5ccccc5)CC4)cc32)cc1)Nc1cccc([N+](=O)[O-])c1	1.73%
CC(Oc1cc(-n2cnc3ccc(NC(=O)CCN4CCCCC4)cc32)sc1C(N)=O)c1ccccc1Cl (stereo not given)	16.8%
COc1ccc2c(=NN=Cc3ccccc3F)cc(C)[nH]c2c1	1.77%
FC(F)(F)c1ccc2[nH]c(-c3ccc(-c4ccc(CNCCN5CCNCC5)cc4)cc3)nc2c1	-1.44%
COc1ccc(N2CCN(CCCCNCc3ccc(NC(=O)c4cc(Cl)cc(Cl)c4)cc3)CC2)c(OC)c1	3.33%
CN1CCC(NCc2ccc(-c3cccc(S(=O)(=O)NCCc4ccccn4)c3)cc2)CC1	0.27%
COc1ccc2nccc([C@@H](O)CNCCCN(C)CCOc3cc(F)cc(F)c3)c2c1	6.85%
CCN(CCN(C)C)Cc1ccc(-c2ccc(NS(=O)(=O)c3cccc4cccnc34)cc2)cc1	14%
O=C1CCCN1CCCNCc1ccc(-c2ccc(-c3nc4cc(C(F)(F)F)ccc4[nH]3)cc2)cc1	3.36%
COc1ccc2nc3cc(Cl)ccc3c(NCCN3CCN(C)CC3)c2c1	4.56%
Cc1ncccc1-c1cccc2c(NC(=O)Nc3ccc4nccc(N5CCN(C)CC5)c4c3)cccc12	4.96%
CC1CN(c2cnn(C/C=C/c3ccc(NC(=O)c4ccc([N+](=O)[O-])cc4)cc3)c(=O)c2Cl)CC(C)N1 (stereo not given)	-0.1%
O=C(NC1CCN(CCN2CCc3ccccc3CC2)CC1)c1ccc(-c2ccc(C(F)(F)F)cc2)cc1	5.74%
O=C(Nc1ccc(-c2cccc(-c3nc4ccccc4[nH]3)c2)cc1)c1cnn2cccnc12	7.76%
COc1ccc2c(c1)C(C)(CCCN(C)C)C(=O)N2C (stereo not given)	1.02%
CCNC(=O)N1CCc2ccc(Oc3nc(NCc4ccccc4OC)ncc3C)cc2CC1	5.14%
FC(F)(F)c1ccc2[nH]ccc(=NN=Cc3ccccc3)c2c1	1.45%
COc1cc(Cc2cnc3nc(N)nc(N)c3c2C)cc(OC)c1OC	1.29%
Oc1c(C(Nc2nc3ccccc3s2)c2ccccc2)ccc2cccnc12 (stereo not given)	2.66%

Structure (SMILES)	inhibition
Nc1nc(N)c2c(CCc3ccc(Cl)c(Cl)c3)cccc2n1	10.7%
Cc1cc(N[C@@H](Cc2ccccc2)C(=O)Nc2ccccc2)nc(NCCN2CCCC2)n1	-2.01%
COc1cc(-c2nc(C(C)(C)CN)[nH]c2-c2ccncc2)ccc1Br	7.38%
COc1ccccc1N1CCN(C(C(=O)NCc2ccc3c(c2)OCO3)c2ccc3c(c2)OCCCO3)CC1 (stereo not given)	1.2%
CCc1n[nH]c(C(=O)NC2CCN(CC3(c4ccc(OC)cc4)CCCCC3)CC2)c1C	3.43%
O=C(NCc1ccc(C(=O)NC2CCCCC2)cc1)c1ccc(O)c(-c2ccc(Cl)c(Cl)c2)c1	2.46%
CN1CCN(c2ccc(CNc3ccc4ncc(-c5cccc(OC(F)(F)F)c5)n4n3)cc2)CC1	-2.82%
COc1ccc2cc(C(=O)Nc3ccc4c(c3)CCN(C3CCC3)CC4)ccc2c1	-2.16%
CCCCCCCC/C=C\CCCCCCCC(=O)NCc1ccc(O)c(OC)c1	8.15%
O=C(Nc1cc(F)cc(F)c1)N1CCOC(CCN2CCC(c3ccccc3)CC2)(c2ccc(Cl)c(Cl)c2)C1 (stereo not given)	4.27%
COc1ccc2nccc([C@@H](O)CN3CCC(NC(=O)c4cc5c(F)cc(F)cc5[nH]4)CC3)c2n1	87%
N#Cc1ccc(CN2CCCN(Cc3cccc(NC(=O)c4ccc(-c5ccccc5)cc4)c3)CC2)cc1	1.73%
CC(C)COc1ccc(Cl)cc1Cc1ccc(-c2nc3ccc(Cl)cc3[nH]2)o1	-1.56%
OCC(c1ccccc1)n1c(COc2ccc(Cl)cc2)nc2c(OCCCN3CCCCC3)cccc21 (stereo not given)	12.9%
Clc1ccc2c(NN=Cc3cccs3)ccnc2c1	1.34%
CC(C)CNCc1cccc(-c2cccc(CNCCCN3CCN(C)CC3)c2)c1	2.03%
CCCCCC(C)C(C)c1cc(O)c2c(c1)OC(C)(C)CC2c1cc[n+]([O-])cc1 (stereo not given)	3.19%
CN1CCN(c2ccnc3ccc(NC(=O)Nc4cccc5c(-c6ccncc6)cccc45)cc23)CC1	-0.27%
COc1ccc(N2CCN(CCCCNC(=O)c3ccc(NC(=O)c4cc(C(F)(F)F)cc(C(F)(F)F)c4)cc3)CC2)c(OC)c1	1.62%
O=C(c1ccc(-c2ccc(-c3nc4cc(C(F)(F)F)ccc4[nH]3)s2)cc1)N1CCN(CCc2ccccc2)CC1	5.29%

Target: Hexose transporter 1 (Plasmodium falciparum) (UniProt O97467)
Assay: ST_JUDE_LEISH: Cytotoxicity at 2uM final concentration against transgenic Leishmania Mexicana promastigotes LmPfHT that are glucose transport deficient and complemented with the Plasmodium falciparum hexose transporter. Activity is measured by DNA content using SYBR green in vitro
Format: functional

Structure (SMILES)	inhibition
COc1ccc2nccc(NC(=O)C3CCC(NCc4ccc5c(c4)NC(=O)CS5)CC3)c2c1 (stereo not given)	2.96%
O=C(Nc1ccc(CC(=O)N2CCc3cc(Cl)c(N4CCN(C/C=C/c5ccccc5)CC4)cc32)cc1)Nc1cccc([N+](=O)[O-])c1	1.25%
CC(Oc1cc(-n2cnc3ccc(NC(=O)CCN4CCCCC4)cc32)sc1C(N)=O)c1ccccc1Cl (stereo not given)	9.84%
COc1ccc2c(=NN=Cc3ccccc3F)cc(C)[nH]c2c1	1.74%
FC(F)(F)c1ccc2[nH]c(-c3ccc(-c4ccc(CNCCN5CCNCC5)cc4)cc3)nc2c1	0.13%
COc1ccc(N2CCN(CCCCNCc3ccc(NC(=O)c4cc(Cl)cc(Cl)c4)cc3)CC2)c(OC)c1	2.32%
CN1CCC(NCc2ccc(-c3cccc(S(=O)(=O)NCCc4ccccn4)c3)cc2)CC1	-0.63%
COc1ccc2nccc([C@@H](O)CNCCCN(C)CCOc3cc(F)cc(F)c3)c2c1	7.45%
CCN(CCN(C)C)Cc1ccc(-c2ccc(NS(=O)(=O)c3cccc4cccnc34)cc2)cc1	11.3%
O=C1CCCN1CCCNCc1ccc(-c2ccc(-c3nc4cc(C(F)(F)F)ccc4[nH]3)cc2)cc1	2.91%
COc1ccc2nc3cc(Cl)ccc3c(NCCN3CCN(C)CC3)c2c1	3.95%
Cc1ncccc1-c1cccc2c(NC(=O)Nc3ccc4nccc(N5CCN(C)CC5)c4c3)cccc12	3.58%
CC1CN(c2cnn(C/C=C/c3ccc(NC(=O)c4ccc([N+](=O)[O-])cc4)cc3)c(=O)c2Cl)CC(C)N1 (stereo not given)	1.74%
O=C(NC1CCN(CCN2CCc3ccccc3CC2)CC1)c1ccc(-c2ccc(C(F)(F)F)cc2)cc1	9.69%
O=C(Nc1ccc(-c2cccc(-c3nc4ccccc4[nH]3)c2)cc1)c1cnn2cccnc12	2.12%
COc1ccc2c(c1)C(C)(CCCN(C)C)C(=O)N2C (stereo not given)	1.36%
CCNC(=O)N1CCc2ccc(Oc3nc(NCc4ccccc4OC)ncc3C)cc2CC1	6.01%
FC(F)(F)c1ccc2[nH]ccc(=NN=Cc3ccccc3)c2c1	-0.56%
COc1cc(Cc2cnc3nc(N)nc(N)c3c2C)cc(OC)c1OC	1.49%
Oc1c(C(Nc2nc3ccccc3s2)c2ccccc2)ccc2cccnc12 (stereo not given)	3.92%

Structure (SMILES)	inhibition
Nc1nc(N)c2c(CCc3ccc(Cl)c(Cl)c3)cccc2n1	11.2%
Cc1cc(N[C@@H](Cc2ccccc2)C(=O)Nc2ccccc2)nc(NCCN2CCCC2)n1	-2.84%
COc1cc(-c2nc(C(C)(C)CN)[nH]c2-c2ccncc2)ccc1Br	11.3%
COc1ccccc1N1CCN(C(C(=O)NCc2ccc3c(c2)OCO3)c2ccc3c(c2)OCCCO3)CC1 (stereo not given)	1.04%
CCc1n[nH]c(C(=O)NC2CCN(CC3(c4ccc(OC)cc4)CCCCC3)CC2)c1C	2.97%
O=C(NCc1ccc(C(=O)NC2CCCCC2)cc1)c1ccc(O)c(-c2ccc(Cl)c(Cl)c2)c1	1.38%
CN1CCN(c2ccc(CNc3ccc4ncc(-c5cccc(OC(F)(F)F)c5)n4n3)cc2)CC1	-3.7%
COc1ccc2cc(C(=O)Nc3ccc4c(c3)CCN(C3CCC3)CC4)ccc2c1	2%
CCCCCCCC/C=C\CCCCCCCC(=O)NCc1ccc(O)c(OC)c1	7.4%
O=C(Nc1cc(F)cc(F)c1)N1CCOC(CCN2CCC(c3ccccc3)CC2)(c2ccc(Cl)c(Cl)c2)C1 (stereo not given)	2.5%
COc1ccc2nccc([C@@H](O)CN3CCC(NC(=O)c4cc5c(F)cc(F)cc5[nH]4)CC3)c2n1	84.1%
N#Cc1ccc(CN2CCCN(Cc3cccc(NC(=O)c4ccc(-c5ccccc5)cc4)c3)CC2)cc1	9.67%
CC(C)COc1ccc(Cl)cc1Cc1ccc(-c2nc3ccc(Cl)cc3[nH]2)o1	2.55%
OCC(c1ccccc1)n1c(COc2ccc(Cl)cc2)nc2c(OCCCN3CCCCC3)cccc21 (stereo not given)	9.11%
Clc1ccc2c(NN=Cc3cccs3)ccnc2c1	1.3%
CC(C)CNCc1cccc(-c2cccc(CNCCCN3CCN(C)CC3)c2)c1	0.17%
CCCCCC(C)C(C)c1cc(O)c2c(c1)OC(C)(C)CC2c1cc[n+]([O-])cc1 (stereo not given)	4.07%
CN1CCN(c2ccnc3ccc(NC(=O)Nc4cccc5c(-c6ccncc6)cccc45)cc23)CC1	-0.42%
COc1ccc(N2CCN(CCCCNC(=O)c3ccc(NC(=O)c4cc(C(F)(F)F)cc(C(F)(F)F)c4)cc3)CC2)c(OC)c1	1.33%
O=C(c1ccc(-c2ccc(-c3nc4cc(C(F)(F)F)ccc4[nH]3)s2)cc1)N1CCN(CCc2ccccc2)CC1	3.93%
